# Results as given in PubChem BioAssay (NCATS).
# Values without a mark were called inactive. Results filed as inconclusive are left out. Entries that show only a call come without a potency. The source made the active and inactive calls. Unless noted, calls come from the whole dose curve; as a rule, active = well fitted curve in the direction sought with a large enough effect; inconclusive = small, poorly fitted or top-dose-only effect, or another doubt; inactive = no such curve, though single readings can be large; an effect the other way counts as inactive or inconclusive.
# Assays:
# [1] = qHTS to identify inhibitors of the type 1 interferon - major histocompatibility complex class I in skeletal muscle: primary screen against the NCATS Pharmaceutical Collection (AID 1347407);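 note: luminescence of HiBiT knocked into endogenous HLA-B as interferon-induced MHC class I level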
# Method in brief: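 HLA-B HiBiT myoblasts, dexamethasone-free growth medium + 4 ng/ml IFN-b; compounds pinned 1 h after seeding, […] from 46 uM; 24 h, 37 C, 5% CO2; lytic HiBiT detection, 10 min RT, luminescence.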
# [2] = molecular target: Protein phosphatase 1D (Homo sapiens) (UniProt O15297); assay: RapidFire Mass Spectrometry qHTS Assay for Modulators of WT P53-Induced Phosphatase 1 (WIP1) (AID 1347424); note: series mostly up to about 63 µM
# Method in brief: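 RapidFire MS readout of dephosphorylated VEPPL-S-QETFS product, with 1 uM isotope-labelled peptide standard. Reaction: 10 nM WIP1, 2 uM phosphopeptide substrate, 5 min, room temperature, after 1 h compound preincubation; stopped with 0.5% formic acid.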
# [3] = Primary qHTS for inhibitors of La Crosse Virus (LACV) - induced cell death in SH-SY5Y cells (AID 1508616);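 note: top concentration of the series differs between compounds; higher means more rescue of cells from virus-induced death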
# Method in brief: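 Rescue of virus-induced death was read as ATPLite luminescence after 6 days at 37C, scaled between DMSO wells with LACV and without virus. Cells were SH-SY5Y, 6000/well, infected at 0.01 MOI after compound addition.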
# [4] = molecular target: Calcium and integrin-binding protein 1 (Homo sapiens) (UniProt Q99828); assay: Primary qHTS for Identification of Calcium Integrin Binding Protein 1 (CIB1) Competitor (AID 1508620); note: potency is the fitted concentration of half-maximal effect
# Method in brief: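 Fluorescence polarization competition: GST-tagged CIB1 (1 uM final) preincubated with compound 15 min at room temperature, then FITC-labelled alphaIIb peptide (100 nM final) added. After 15 min at room temperature, polarization read at Ex 480/Em 540.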
# [5] = A High-Content qHTS Against Drug Library for the Identification of Small Molecules that Inhibit DYT1 Early Onset Primary Dystonia-Associated Cell Pathology (AID 1645839; calls by dose curve; note: series mostly up to about 46 µM)
# Method in brief: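 Cells were seeded and left for 24 h, then dosed with compound alongside tetracycline induction of mutant EGFP-TorsinA. They were incubated for 48 h, fixed in 4% paraformaldehyde, permeabilized and imaged for mislocalization (%pathology) and cell count.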
# [6] = molecular target: Cytochrome P450 2D6 (Homo sapiens) (UniProt P10635); assay: Cytochrome P450 family 2 subfamily D member 6 (CYP2D6) small molecule antagonists: luciferase biochemical (cell-free) qHTS assay (AID 1645840; active = well fitted curve in the direction sought with a large enough effect in the repeat runs; an effect the other way counts as inactive or inconclusive; note: nearly all actives have a fitted effect of over 55% in size; note: potency is the fitted concentration of half-maximal effect)
# Method in brief: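 P450-Glo CYP2D6 system: proluciferin substrate converted by enzyme to luciferin, read by luminescence proportional to activity. Enzyme-substrate mix with compound 10 min at room temperature, then NADPH regeneration 1 h before detection reagent.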
# [7] = molecular target: Cytochrome P450 2C9 (Homo sapiens) (UniProt P11712); assay: Cytochrome P450 family 2 subfamily C member 9 (CYP2C9) small molecule antagonists: luciferase biochemical (cell-free) qHTS assay (AID 1645842; active = well fitted curve in the direction sought with a large enough effect in the repeat runs; an effect the other way counts as inactive or inconclusive; note: nearly all actives have a fitted effect of over 55% in size; note: potency is the fitted concentration of half-maximal effect)
# Method in brief: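 P450-Glo CYP2C9 system: proluciferin substrate with enzyme in mix containing 0.4% BSA, 10 min at room temperature, then NADPH regeneration solution added and incubated 1 h at 37C. Detection reagent stopped reaction; luminescence read after 20 min as RLU.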
# [8] = molecular target: Protein phosphatase 1D (Homo sapiens) (UniProt O15297); assay: Rhodamine-PBP qHTS Assay for Modulators of WT P53-Induced Phosphatase 1 (WIP1) (AID 1347425)
# Method in brief: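 The read-out is the change in Rhodamine-PBP fluorescence (f1 - f0, ex 525/em 598 nm) as Pi is released, read each minute for 11 min. Final reaction: 5 nM WIP1, 10 uM phosphopeptide VEPPL-pS-QETFS, 10 uM Rh-PBP, 50 mM Tris-HCl pH 7.5, 30 mM MgCl2. Compound was preincubated with enzyme for 1 hour at room temperature.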
# [9] = Primary qHTS for small molecule stabilizers of the endoplasmic reticulum resident proteome: Secreted ER Calcium Modulated Protein (SERCaMP) assay (AID 1508630)
# Method in brief: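 The SH-SY5Y reporter protocol was run at 3 concentrations up to 38.3 uM (primary) or 11 concentrations (follow-up): 16 h compound, 100 nM thapsigargin for 4 h, then extracellular luciferase luminescence.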
# [10] = Cell Viability qHTS for small molecule stabilizers of the endoplasmic reticulum resident proteome (AID 1508629); details: cell viability counter-screen, 100 nM thapsigargin for final 4 h;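 note: human SH-SY5Y neuroblastoma cells carrying the GLuc-SERCaMP reporter; compound exposure about 46 h in total before the viability read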
# [11] = molecular target: Calcium and integrin-binding protein 1 (Homo sapiens) (UniProt Q99828); assay: Confirmatory qHTS for Identification of Calcium Integrin Binding Protein 1 (CIB1) Competitor (AID 1508617); note: potency is the fitted concentration of half-maximal effect; nearly all actives have a fitted effect of over 65% in size
# Method in brief: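 Compounds at up to 114 uM final met 1 uM GST-tagged CIB1 for 15 min at room temperature (HEPES pH 7.4, 5 mM CaCl2). FITC-labelled alphaIIb peptide, 100 nM, added; polarization read after 15 min more.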
# [12] = molecular target: N-terminal Xaa-Pro-Lys N-methyltransferase 1 (Homo sapiens) (UniProt Q9BV86); assay: Confirmatory qHTS for Inhibitors of N-terminal methyltransferase 1 (NTMT1): MTaseGlo Assay (AID 1645874);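 note: luminescence from SAH made as NTMT1 methylates SPKRIA peptide using SAM; series mostly up to about 100 µM; nearly all actives have a fitted effect of over 65% in size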
# Method in brief: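 MTase-Glo luminescence measured SAH formed by 125 nM NTMT1 from 100 uM SAM and 1 uM SPKRIA peptide over 30 min at room temperature, following 15 min compound preincubation. Percent inhibition against no-enzyme and DMSO controls gave 4-parameter Hill fits.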
# [13] = qHTS to identify inhibitors of the type 1 interferon - major histocompatibility complex class I in skeletal muscle: primary screen against the NCATS Mechanism Interrogation Plate v5.0 (MIPE) Libary (AID 1347411); note: nearly all actives have a fitted effect of over 65% in size
# Method in brief: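 Luminescence from CRISPR HiBit-tagged endogenous HLA-B in human myoblasts reported MHC class I level after 24 h of IFN-beta (4 ng/ml) plus compound. Compounds ran as 11-point 1:3 series, top 46 uM final.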
# [14] = qHTS for inhibitors of adenylyl cyclases using a fission yeast platform: a pilot screen against the NCATS LOPAC library (AID 1347410)
# Method in brief: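 Read-out: fbp1-GFP fluorescence by laser scanning cytometry (488 nm laser), a gain of signal when AC/cAMP-PKA signalling is inhibited. Strain CHP2027 expressing AC9, GNAS and PDE4D2; compounds at up to 57 µM; 18 h, 30C.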
# [15] = molecular target: Single-stranded DNA cytosine deaminase (Homo sapiens) (UniProt Q9GZX7); assay: Validation qHTS assay for inhibitors of Activation Induced Cytidine Deaminase (AID): AID signal (AID 1347429)
# Method in brief: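 Compounds (final up to 114 uM) preincubated with AID plus UDG; 250 nM DJC20/DJC23 substrate mix (4x stock) added, 4 hr at room temperature, then NaOH, 30 min. Read 1 fluorescence at 540 nm excitation, 590 nm emission.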
# [16] = molecular target: Calcium and integrin-binding protein 1 (Homo sapiens) (UniProt Q99828); assay: Validation qHTS for Identification of Calcium Integrin Binding protein 1 (CIB1) Competitor (AID 1508618)
# Method in brief: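 CIB1-GST (1 uM final) incubated 15 min at room temperature with compounds (up to 114 uM), then FITC-labelled alphaIIb peptide (100 nM) added. FP read (Ex 480/Em 540) after 15 min, pH 7.4 buffer containing 5 mM CaCl2.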
# [17] = molecular target: Papain (Carica papaya) (UniProt P00784); assay: Primary qHTS assay for inhibitors of the protease papain (AID 1645873);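 note: papain turnover of Z-FR-AMC read as the AMC fluorescence gain over 10 min; series mostly up to about 50 µM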
# Sequence of Papain (Carica papaya) (P00784 whole entry, looked up): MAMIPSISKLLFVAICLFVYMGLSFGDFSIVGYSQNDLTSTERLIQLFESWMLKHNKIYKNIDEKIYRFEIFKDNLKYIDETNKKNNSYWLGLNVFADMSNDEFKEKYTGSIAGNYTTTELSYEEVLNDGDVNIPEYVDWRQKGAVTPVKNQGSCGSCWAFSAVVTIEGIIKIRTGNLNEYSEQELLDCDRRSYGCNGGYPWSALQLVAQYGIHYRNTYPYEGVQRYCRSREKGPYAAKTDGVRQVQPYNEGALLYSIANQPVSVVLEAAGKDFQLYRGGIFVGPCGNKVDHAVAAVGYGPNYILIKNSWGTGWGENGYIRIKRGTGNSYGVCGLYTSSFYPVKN
# Sequence of Cytochrome P450 2D6 (Homo sapiens) (P10635 whole entry, looked up): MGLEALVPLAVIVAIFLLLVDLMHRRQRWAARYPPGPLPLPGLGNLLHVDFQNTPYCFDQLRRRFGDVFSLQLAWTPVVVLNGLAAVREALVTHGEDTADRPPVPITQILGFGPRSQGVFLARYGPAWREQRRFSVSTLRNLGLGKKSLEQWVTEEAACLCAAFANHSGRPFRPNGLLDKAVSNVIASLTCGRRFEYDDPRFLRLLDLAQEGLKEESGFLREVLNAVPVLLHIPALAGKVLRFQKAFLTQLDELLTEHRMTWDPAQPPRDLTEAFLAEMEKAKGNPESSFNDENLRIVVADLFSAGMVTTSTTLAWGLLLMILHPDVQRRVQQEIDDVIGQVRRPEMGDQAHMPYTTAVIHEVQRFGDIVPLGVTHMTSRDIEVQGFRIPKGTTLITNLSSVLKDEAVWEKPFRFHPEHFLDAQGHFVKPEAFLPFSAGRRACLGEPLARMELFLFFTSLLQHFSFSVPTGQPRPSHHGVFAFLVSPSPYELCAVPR
# Sequence of Cytochrome P450 2C9 (Homo sapiens) (P11712 whole entry, looked up): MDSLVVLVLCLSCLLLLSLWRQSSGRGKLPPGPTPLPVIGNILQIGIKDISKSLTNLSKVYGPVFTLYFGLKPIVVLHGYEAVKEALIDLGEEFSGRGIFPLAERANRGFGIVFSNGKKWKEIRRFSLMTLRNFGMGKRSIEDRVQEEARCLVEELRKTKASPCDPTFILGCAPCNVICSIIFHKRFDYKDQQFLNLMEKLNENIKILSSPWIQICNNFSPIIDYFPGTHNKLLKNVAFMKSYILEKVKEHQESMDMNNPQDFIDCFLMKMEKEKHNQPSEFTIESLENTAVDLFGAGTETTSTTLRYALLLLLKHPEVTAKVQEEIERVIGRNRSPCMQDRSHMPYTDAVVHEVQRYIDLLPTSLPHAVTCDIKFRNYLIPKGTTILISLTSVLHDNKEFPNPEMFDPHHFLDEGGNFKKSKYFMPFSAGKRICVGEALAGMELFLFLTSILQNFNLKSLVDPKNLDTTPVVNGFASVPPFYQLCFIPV
# Sequence of Protein phosphatase 1D (Homo sapiens) (O15297 whole entry, looked up): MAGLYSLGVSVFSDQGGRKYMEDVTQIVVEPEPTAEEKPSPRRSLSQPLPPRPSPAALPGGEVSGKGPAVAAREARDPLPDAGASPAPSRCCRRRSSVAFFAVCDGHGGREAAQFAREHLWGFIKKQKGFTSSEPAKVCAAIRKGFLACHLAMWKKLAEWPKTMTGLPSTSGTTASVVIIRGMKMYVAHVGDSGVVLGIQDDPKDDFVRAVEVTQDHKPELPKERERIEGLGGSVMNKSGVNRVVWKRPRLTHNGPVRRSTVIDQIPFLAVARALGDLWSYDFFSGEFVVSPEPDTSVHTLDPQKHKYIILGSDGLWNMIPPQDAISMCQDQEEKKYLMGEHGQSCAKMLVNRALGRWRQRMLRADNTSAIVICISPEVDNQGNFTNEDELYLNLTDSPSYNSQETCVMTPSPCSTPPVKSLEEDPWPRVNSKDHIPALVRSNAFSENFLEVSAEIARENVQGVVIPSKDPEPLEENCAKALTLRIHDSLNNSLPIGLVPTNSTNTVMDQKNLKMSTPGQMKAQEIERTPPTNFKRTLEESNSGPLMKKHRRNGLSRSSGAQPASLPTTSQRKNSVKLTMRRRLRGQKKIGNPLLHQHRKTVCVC
# Sequence of Calcium and integrin-binding protein 1 (Homo sapiens) (Q99828 whole entry, looked up): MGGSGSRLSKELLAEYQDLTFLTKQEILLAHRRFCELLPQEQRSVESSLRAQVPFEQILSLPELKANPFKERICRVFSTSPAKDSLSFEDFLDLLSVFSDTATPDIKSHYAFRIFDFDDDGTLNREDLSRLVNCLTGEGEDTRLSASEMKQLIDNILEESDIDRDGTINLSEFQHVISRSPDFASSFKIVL
# Sequence of Single-stranded DNA cytosine deaminase (Homo sapiens) (Q9GZX7 whole entry, looked up): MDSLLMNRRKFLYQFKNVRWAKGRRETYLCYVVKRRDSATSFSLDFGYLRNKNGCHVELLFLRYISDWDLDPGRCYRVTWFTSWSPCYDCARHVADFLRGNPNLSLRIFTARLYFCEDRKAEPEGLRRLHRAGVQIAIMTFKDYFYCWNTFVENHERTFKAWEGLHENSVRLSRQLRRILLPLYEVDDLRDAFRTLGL
# Sequence of N-terminal Xaa-Pro-Lys N-methyltransferase 1 (Homo sapiens) (Q9BV86 whole entry, looked up): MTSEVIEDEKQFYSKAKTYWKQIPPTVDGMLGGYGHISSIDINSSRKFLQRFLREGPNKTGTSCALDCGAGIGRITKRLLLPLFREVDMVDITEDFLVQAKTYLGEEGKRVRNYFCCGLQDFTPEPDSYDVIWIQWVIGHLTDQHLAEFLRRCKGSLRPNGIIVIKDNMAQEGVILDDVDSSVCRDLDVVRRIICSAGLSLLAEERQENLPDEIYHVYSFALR
smiles,measurement,setting,value
COc1ccc([C@@H]2Sc3ccccc3NC(=O)[C@@H]2O)cc1,Potency,[1],inactive
same,Potency,[2],inactive
same,outcome,[3],inactive
same,Potency,[4],inactive
same,Potency,[5],inactive
same,Potency,[6],13.8 µM (active)
CN1N=C(C(N)=O)CCC1=O,Potency,[1],inactive
same,Potency,[2],inactive
same,outcome,[3],inactive
same,Potency,[4],inactive
same,Potency,[5],inactive
same,Potency,[6],inactive
same,Potency,[7],inactive
C[C@H](CN1CCCC1)C(=O)c1ccc(C(F)(F)F)cc1,Potency,[1],inactive
same,outcome,[8],inactive
same,outcome,[3],inactive
same,Potency,[4],inactive
same,Potency,[9],inactive
same,Potency,[5],inactive
same,Potency,[6],2.19 µM (active)
Cc1cc(O)c2c(O)c3c(O)cccc3cc2c1,Potency,[1],inactive
same,outcome,[3],inactive
same,Potency,[4],inactive
same,Potency,[9],inactive
same,Potency,[6],inactive
same,Potency,[7],3.09 µM (active)
O=C(NO)c1ccccc1,Potency,[2],inactive
same,outcome,[8],inactive
same,outcome,[3],inactive
same,Potency,[4],inactive
same,max response,[10],2.69%
same,Potency,[6],inactive
same,Potency,[7],inactive
Nc1cc(C(F)(F)F)ccc1S,Potency,[2],inactive
same,outcome,[8],inactive
same,outcome,[3],inactive
same,Potency,[11],22.4 µM (active)
same,Potency,[4],28.2 µM (active)
same,Potency,[6],15.5 µM (active)
same,Potency,[7],1.38 µM (active)
same,Potency,[12],inactive
CCN1CCN(c2cc(-c3ccc(F)cc3)c3c(n2)CCCCCC3)CC1,Potency,[1],inactive
same,outcome,[8],inactive
same,outcome,[3],inactive
same,Potency,[4],inactive
same,Potency,[5],inactive
same,Potency,[7],inactive
Nc1cccc2c(N)cccc12,Potency,[1],inactive
same,Potency,[6],2.99 µM (active)
same,Potency,[7],18.9 µM (active)
O=C(O)Cn1c(=O)n(Cc2ccc(Br)cc2F)c(=O)c2ccc(Cl)cc21,Potency,[1],inactive
same,outcome,[3],inactive
same,Potency,[4],inactive
same,Potency,[5],inactive
same,Potency,[6],inactive
O=[N+]([O-])c1cncn1CCN1CCOCC1,Potency,[13],inactive
same,Potency,[2],inactive
same,outcome,[8],inactive
same,outcome,[3],inactive
same,Potency,[4],inactive
same,Potency,[6],inactive
same,Potency,[7],inactive
COC(=O)[C@H]1[C@H]2C[C@@H]3c4[nH]c5cc(OC)ccc5c4CCN3C[C@H]2C[C@@H](OC(=O)/C=C/c2ccc(O)c(OC)c2)[C@@H]1OC,Potency,[1],inactive
same,outcome,[8],inactive
same,outcome,[3],inactive
same,Potency,[4],inactive
same,Potency,[6],inactive
CO[C@]1(NC(=O)CSC(F)F)C(=O)N2C(C(=O)O)=C(CSc3nnnn3CCO)CO[C@H]21,Potency,[1],inactive
same,outcome,[8],inactive
same,Potency,[4],inactive
same,Potency,[5],inactive
same,Potency,[6],inactive
same,Potency,[7],inactive
CCOC(=O)c1ccc(O)c(O)c1,Potency,[2],inactive
same,outcome,[8],inactive
same,outcome,[3],inactive
same,Potency,[4],inactive
same,max response,[10],4.88%
same,Potency,[6],inactive
CCCCCCCC(=O)[O-].CCCCCCCC(=O)[O-].[Zn+2],Potency,[1],inactive
same,outcome,[3],inactive
same,Potency,[9],inactive
same,Potency,[5],inactive
same,Potency,[7],inactive
CCCN(CCC)C(=O)C(CCC(=O)OCCCN1CCN(CCOC(=O)Cc2c(C)n(C(=O)c3ccc(Cl)cc3)c3ccc(OC)cc23)CC1)NC(=O)c1ccccc1 (configuration not stated),Potency,[1],inactive
same,outcome,[3],inactive
same,Potency,[4],inactive
same,Potency,[6],7.76 µM (active)
same,Potency,[7],3.47 µM (active)
Cn1cnc2c(NCc3ccccc3)nc(NCCO)nc21,outcome,[14],inactive
same,outcome,[15],inactive
same,outcome,[3],inactive
same,outcome,[16],inactive
same,Potency,[9],inactive
same,outcome,[17],inactive
CSc1ccc(/C=C2/C(C)=C(CC(=O)O)c3cc(F)ccc32)cc1,Potency,[1],inactive
same,outcome,[3],inactive
same,Potency,[7],inactive
CC(=O)O[C@H]1CC[C@@]2(C)C(=CC[C@@H]3[C@@H]2CC[C@]2(C)C(C(C)=O)=CC[C@@H]32)C1,Potency,[1],inactive
same,outcome,[8],inactive
same,Potency,[4],inactive
same,Potency,[9],inactive
same,Potency,[5],inactive
same,Potency,[6],inactive
same,Potency,[7],inactive
CCc1cccc2c(CCO)c[nH]c12,Potency,[1],inactive
same,outcome,[8],inactive
same,outcome,[3],inactive
same,Potency,[4],inactive
same,Potency,[5],inactive
same,Potency,[7],inactive
C[C@@H](C1=C(CCN(C)C)Cc2ccccc21)c1ccccn1,Potency,[1],inactive
same,outcome,[8],inactive
same,outcome,[3],inactive
same,Potency,[4],inactive
same,Potency,[6],11 µM (active)
same,Potency,[7],inactive
Cc1ccc(CCn2c3c(c4cc(Cl)ccc42)CN(C)CC3)cn1,Potency,[1],inactive
same,outcome,[8],inactive
same,outcome,[3],inactive
same,Potency,[4],inactive
same,Potency,[6],2.19 µM (active)
same,Potency,[7],inactive
Cc1oc(-c2ccccc2)nc1CCC(=O)c1ccc(CC2SC(=O)NC2=O)cc1 (configuration not stated),Potency,[1],inactive
same,Potency,[4],inactive
same,Potency,[9],inactive
Nc1ncnc2n[nH]c(Nc3ccc(F)cc3)c12,outcome,[14],inactive
same,outcome,[15],inactive
same,outcome,[3],inactive
same,outcome,[16],inactive
same,Potency,[4],inactive
same,Potency,[9],inactive
same,outcome,[17],inactive
C[C@H]1C[C@H]2[C@@H]3CCC4=CC(=O)C=C[C@]4(C)[C@H]3C(=O)C[C@]2(C)[C@@]1(O)C(=O)CO,Potency,[13],inactive
same,Potency,[2],inactive
same,outcome,[3],inactive
same,Potency,[4],inactive
same,Potency,[9],inactive
same,Potency,[5],inactive
same,Potency,[6],inactive
same,Potency,[7],15.1 µM (active)
O=C1c2ccccc2CCc2ccccc21,Potency,[1],inactive
same,outcome,[8],inactive
same,outcome,[3],inactive
same,Potency,[4],inactive
same,Potency,[5],inactive
same,Potency,[6],inactive
same,Potency,[7],inactive
NC(=O)COCCN1CCN(C(c2ccccc2)c2ccc(Cl)cc2)CC1 (configuration not stated),Potency,[1],inactive
same,outcome,[8],inactive
same,outcome,[3],inactive
same,Potency,[4],inactive
same,Potency,[6],inactive
same,Potency,[7],inactive
CC(C(O)c1ccccc1)N(C)CCOC(c1ccccc1)c1ccccc1 (configuration not stated),Potency,[2],inactive
same,outcome,[8],inactive
same,outcome,[3],inactive
same,Potency,[4],inactive
same,max response,[10],-4.6%
same,Potency,[6],0.0309 µM (active)
same,Potency,[7],13.8 µM (active)
OCc1c[nH]c2ccccc12,Potency,[1],inactive
same,outcome,[3],inactive
same,Potency,[4],inactive
same,Potency,[6],25.2 µM (active)
same,Potency,[7],7.31 µM (active)
O=C(O)c1ccccc1S,Potency,[1],inactive
same,outcome,[8],inactive
same,outcome,[3],inactive
same,Potency,[4],inactive
same,Potency,[5],inactive
same,Potency,[7],inactive
